Targets with a hit are over-represented here; the source holds about 8,800 in all. About 0.5% of all pairs of compound and target were hits.

Sequence of UniProt Q06547 (Q06547 whole entry, looked up): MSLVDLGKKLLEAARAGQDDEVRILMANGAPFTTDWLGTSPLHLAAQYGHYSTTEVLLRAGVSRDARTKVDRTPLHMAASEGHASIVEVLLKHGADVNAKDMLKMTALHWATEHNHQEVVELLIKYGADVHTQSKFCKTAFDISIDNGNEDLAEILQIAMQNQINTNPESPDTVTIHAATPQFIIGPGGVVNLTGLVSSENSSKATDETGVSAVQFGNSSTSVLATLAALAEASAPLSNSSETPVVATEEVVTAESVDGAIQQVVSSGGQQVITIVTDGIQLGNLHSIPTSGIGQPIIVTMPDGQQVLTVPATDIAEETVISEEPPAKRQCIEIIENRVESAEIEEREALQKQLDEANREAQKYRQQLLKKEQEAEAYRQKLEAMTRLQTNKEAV
Sequence of UniProt Q13409 (Q13409 whole entry, looked up): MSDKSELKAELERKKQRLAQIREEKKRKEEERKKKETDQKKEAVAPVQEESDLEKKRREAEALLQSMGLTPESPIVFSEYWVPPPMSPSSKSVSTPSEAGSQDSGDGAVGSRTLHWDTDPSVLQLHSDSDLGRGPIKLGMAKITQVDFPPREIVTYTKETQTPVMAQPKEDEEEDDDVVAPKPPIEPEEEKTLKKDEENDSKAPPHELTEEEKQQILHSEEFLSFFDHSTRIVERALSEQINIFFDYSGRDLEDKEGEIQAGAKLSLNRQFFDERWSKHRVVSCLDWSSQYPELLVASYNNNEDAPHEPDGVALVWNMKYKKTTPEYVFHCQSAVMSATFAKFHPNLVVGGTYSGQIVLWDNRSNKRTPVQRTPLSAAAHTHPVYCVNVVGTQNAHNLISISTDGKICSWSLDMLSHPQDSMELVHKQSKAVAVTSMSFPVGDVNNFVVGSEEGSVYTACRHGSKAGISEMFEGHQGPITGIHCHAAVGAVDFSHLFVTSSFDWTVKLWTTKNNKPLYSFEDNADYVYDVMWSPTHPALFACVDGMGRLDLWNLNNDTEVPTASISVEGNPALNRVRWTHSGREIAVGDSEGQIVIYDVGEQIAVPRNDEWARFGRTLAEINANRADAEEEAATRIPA
Sequence of UniProt Q9Y613 (Q9Y613 whole entry, looked up): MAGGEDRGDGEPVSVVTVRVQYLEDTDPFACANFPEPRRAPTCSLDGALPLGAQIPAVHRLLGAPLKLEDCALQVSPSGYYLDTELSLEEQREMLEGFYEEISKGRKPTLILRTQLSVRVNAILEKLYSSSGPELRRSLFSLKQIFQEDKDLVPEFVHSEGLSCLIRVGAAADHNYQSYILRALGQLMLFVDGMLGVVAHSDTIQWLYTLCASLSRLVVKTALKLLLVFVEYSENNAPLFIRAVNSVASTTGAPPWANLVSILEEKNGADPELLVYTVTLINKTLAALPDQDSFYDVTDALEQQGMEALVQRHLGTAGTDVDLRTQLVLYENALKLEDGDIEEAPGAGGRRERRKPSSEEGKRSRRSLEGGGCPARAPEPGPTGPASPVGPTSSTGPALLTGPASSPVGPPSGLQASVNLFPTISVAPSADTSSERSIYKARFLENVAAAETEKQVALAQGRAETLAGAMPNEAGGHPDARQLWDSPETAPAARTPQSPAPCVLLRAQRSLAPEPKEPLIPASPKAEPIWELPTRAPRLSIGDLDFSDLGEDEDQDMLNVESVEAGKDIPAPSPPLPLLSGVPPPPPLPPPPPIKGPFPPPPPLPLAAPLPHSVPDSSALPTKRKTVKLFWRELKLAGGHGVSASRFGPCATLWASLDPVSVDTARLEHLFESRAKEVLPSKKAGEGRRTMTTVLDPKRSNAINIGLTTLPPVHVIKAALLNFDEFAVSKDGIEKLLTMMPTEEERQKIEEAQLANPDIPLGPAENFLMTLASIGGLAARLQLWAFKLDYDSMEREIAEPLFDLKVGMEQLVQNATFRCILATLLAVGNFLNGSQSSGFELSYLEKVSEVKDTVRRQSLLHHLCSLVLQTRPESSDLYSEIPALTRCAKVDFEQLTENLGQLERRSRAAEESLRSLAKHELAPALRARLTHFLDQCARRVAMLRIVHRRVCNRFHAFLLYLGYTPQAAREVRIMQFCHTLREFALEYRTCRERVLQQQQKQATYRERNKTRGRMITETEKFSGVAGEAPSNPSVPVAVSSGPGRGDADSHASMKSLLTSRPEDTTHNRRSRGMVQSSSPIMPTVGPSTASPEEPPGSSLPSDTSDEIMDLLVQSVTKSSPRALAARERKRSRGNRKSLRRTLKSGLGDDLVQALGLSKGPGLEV
Sequence of UniProt O95571 (O95571 whole entry, looked up): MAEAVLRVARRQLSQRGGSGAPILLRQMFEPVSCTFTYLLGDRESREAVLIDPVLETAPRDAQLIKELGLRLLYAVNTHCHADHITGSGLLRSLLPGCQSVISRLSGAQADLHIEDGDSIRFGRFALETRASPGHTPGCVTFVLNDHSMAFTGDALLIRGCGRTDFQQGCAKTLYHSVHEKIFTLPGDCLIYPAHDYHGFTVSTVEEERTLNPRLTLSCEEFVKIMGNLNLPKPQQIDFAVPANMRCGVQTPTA
Sequence of UniProt Q8NCA5 (Q8NCA5 whole entry, looked up): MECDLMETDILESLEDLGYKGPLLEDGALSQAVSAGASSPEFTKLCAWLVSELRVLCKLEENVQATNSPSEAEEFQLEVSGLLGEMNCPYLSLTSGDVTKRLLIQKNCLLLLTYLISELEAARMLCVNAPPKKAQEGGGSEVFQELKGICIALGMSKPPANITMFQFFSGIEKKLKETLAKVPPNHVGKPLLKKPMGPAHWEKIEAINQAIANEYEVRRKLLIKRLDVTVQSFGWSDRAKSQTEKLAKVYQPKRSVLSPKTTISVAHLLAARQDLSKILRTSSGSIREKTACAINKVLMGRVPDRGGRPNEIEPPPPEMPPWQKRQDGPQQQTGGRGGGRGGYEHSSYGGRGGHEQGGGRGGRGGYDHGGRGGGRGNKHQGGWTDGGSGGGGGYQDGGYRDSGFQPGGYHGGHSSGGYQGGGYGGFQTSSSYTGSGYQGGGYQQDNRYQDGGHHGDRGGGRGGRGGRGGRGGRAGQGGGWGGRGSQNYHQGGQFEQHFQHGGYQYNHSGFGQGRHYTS
Sequence of UniProt Q6P4F2 (Q6P4F2 whole entry, looked up): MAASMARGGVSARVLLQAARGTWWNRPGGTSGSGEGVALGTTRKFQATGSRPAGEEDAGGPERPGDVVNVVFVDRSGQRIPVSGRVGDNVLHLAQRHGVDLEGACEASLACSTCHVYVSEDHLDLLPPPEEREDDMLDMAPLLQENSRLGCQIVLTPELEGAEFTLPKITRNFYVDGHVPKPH
Sequence of UniProt Q8TEQ6 (Q8TEQ6 whole entry, looked up): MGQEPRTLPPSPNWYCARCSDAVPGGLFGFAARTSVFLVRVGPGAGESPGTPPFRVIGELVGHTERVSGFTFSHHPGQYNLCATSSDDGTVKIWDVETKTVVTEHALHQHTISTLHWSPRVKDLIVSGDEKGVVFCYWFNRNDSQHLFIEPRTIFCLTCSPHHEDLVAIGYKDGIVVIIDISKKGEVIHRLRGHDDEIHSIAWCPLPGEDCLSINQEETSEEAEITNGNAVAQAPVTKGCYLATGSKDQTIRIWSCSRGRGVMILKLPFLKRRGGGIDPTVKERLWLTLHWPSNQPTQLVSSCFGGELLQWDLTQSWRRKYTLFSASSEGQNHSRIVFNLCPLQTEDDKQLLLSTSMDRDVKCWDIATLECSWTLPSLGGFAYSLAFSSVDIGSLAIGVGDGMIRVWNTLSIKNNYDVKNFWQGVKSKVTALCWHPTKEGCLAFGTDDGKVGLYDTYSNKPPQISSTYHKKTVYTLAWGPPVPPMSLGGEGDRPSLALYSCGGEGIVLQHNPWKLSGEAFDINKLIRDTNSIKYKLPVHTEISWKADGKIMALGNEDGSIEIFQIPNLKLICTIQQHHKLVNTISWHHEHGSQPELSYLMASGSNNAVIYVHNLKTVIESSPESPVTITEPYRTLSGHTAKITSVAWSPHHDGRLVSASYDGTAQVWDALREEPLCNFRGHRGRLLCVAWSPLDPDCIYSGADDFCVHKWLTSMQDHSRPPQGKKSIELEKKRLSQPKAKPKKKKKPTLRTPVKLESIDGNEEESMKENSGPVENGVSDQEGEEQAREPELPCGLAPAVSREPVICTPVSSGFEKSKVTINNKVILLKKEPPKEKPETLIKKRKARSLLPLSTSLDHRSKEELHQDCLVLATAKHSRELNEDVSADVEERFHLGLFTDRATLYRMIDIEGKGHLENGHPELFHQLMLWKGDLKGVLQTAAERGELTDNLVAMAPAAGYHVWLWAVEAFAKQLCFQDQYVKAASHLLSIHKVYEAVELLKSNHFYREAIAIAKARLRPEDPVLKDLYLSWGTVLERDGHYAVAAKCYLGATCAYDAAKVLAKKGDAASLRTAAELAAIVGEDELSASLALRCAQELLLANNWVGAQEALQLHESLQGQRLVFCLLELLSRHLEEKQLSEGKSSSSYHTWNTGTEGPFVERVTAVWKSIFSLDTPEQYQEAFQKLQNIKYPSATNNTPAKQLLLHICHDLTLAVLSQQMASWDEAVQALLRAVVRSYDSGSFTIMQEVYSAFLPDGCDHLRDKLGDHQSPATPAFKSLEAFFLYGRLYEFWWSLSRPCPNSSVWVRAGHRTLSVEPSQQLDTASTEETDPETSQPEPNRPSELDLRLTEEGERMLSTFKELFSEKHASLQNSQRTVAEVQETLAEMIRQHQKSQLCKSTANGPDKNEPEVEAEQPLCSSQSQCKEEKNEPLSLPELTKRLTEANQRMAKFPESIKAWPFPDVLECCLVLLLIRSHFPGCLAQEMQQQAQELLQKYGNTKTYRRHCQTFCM
Sequence of UniProt P0C2W1 (P0C2W1 whole entry, looked up): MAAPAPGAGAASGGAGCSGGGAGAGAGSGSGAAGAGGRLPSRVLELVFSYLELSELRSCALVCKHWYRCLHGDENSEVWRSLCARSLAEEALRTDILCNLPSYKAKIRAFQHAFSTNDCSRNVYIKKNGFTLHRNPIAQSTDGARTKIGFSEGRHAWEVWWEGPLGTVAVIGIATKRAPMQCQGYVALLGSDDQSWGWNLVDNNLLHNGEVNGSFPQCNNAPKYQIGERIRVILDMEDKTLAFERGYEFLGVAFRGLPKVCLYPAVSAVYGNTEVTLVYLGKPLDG

Compound in this assay: C#Cc1cccc(Nc2ncnc3cc(OCCOC)c(OCCOC)cc23)c1 [erlotinib]
Kind of assay: log2 fold change, soluble protein after heating vs DMSO (PISA); higher = thermal stabilisation; K562 lysate, 10 uM; active = over 0.2 and 3.5 SD of the protein, either way, in both replicates (recomputed). In outline:
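K562 pellets were dounce-homogenised in PBS pH 7.4 containing 1 mM MgCl2, and the crude extract, at 1 mg/mL protein, was exposed to 10 μM compound for 30 min. Aliquots were heated for 3 min across 48°C-58°C, pooled, brought to 0.5% NP-40 at 4°C and spun at 21,000xg for 90 min, with the supernatant taken as soluble protein. TMTpro 16plex LC-MS/MS with equalised channel sums quantified that protein. Values are log-two fold changes in thermal stability relative to solvent controls, taken from duplicates.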
For the target FAU (UniProt E9PR30), the log2 fold change is -0.026 (inactive).

For the target FTSJ3 (UniProt Q8IY81), the log2 fold change is 0.064 (inactive).

In the case of GALK1 isoform 2 (UniProt P51570), the log2 fold change is 0.021 (inactive).

In the case of FHOD1 (UniProt Q9Y613), the log2 fold change is 0.005 (inactive).

In the case of FNTB (UniProt P49356), the log2 fold change was -0.03 (inactive).

For ETHE1 (UniProt O95571), the log2 fold change was -0.046 (inactive).

In the case of GATAD2A isoform 3 (UniProt Q86YP4), the log2 fold change was 0.012 (inactive).

In the case of DYNC1I2 isoform 2 (UniProt Q13409), the log2 fold change is -0.012 (inactive).

EIF3I (UniProt Q13347): the log2 fold change is 0.013 (inactive).

ENSA isoform 3 (UniProt O43768): the log2 fold change is -0.034 (inactive).

In the case of GDPD1 (UniProt Q8N9F7), the log2 fold change is -0.037 (inactive).

Consider EEF1A1, A0A087WVQ9, for which the log2 fold change is 0.029 (inactive).

With FAM98A (UniProt Q8NCA5), the log2 fold change is -0.004 (inactive).

With GEMIN5 (UniProt Q8TEQ6), the log2 fold change was -0.001 (inactive).

For the target FXR2 (UniProt P51116), the log2 fold change is 0.018 (inactive).

As to ENO1 isoform 2 (UniProt P06733), the log2 fold change was -0.02 (inactive).

GABPB1 (UniProt Q06547): the log2 fold change is -0.004 (inactive).

As for GABPB1 isoform 3 (UniProt Q06547), the log2 fold change was -0.03 (inactive).

With EIF2B4 (UniProt Q9UI10), the log2 fold change was 0.066 (inactive).

Regarding FYN (UniProt P06241), the log2 fold change was -0.028 (inactive).

For DUS2 (UniProt Q9NX74), the log2 fold change is 0.006 (inactive).

As to FBXO45 (UniProt P0C2W1), the log2 fold change is 0.077 (inactive).

For EP400 isoform 5 (UniProt Q96L91), the log2 fold change was 0.045 (inactive).

As to ECI2 (UniProt O75521), the log2 fold change is 0.032 (inactive).

FBLL1 (UniProt A6NHQ2): the log2 fold change was -0.003 (inactive).

Turning to FADS3 (UniProt Q9Y5Q0), the log2 fold change is 0.075 (inactive).

For FANCD2 isoform 1 (UniProt Q9BXW9), the log2 fold change was 0.059 (inactive).

As to DYRK1A (UniProt Q13627), the log2 fold change was -0.061 (inactive).

Regarding GGA2 (UniProt Q9UJY4), the log2 fold change was -0.014 (inactive).

Take DYNC1I2 isoform 5 (UniProt Q13409): the log2 fold change is -0.005 (inactive).

With EXOC1 (UniProt Q9NV70), the log2 fold change is 0.05 (inactive).

As to FAM83A (UniProt Q86UY5), the log2 fold change was 0 (inactive).

DST (UniProt Q03001): the log2 fold change was 0.025 (inactive).

For GCN1 (UniProt Q92616), the log2 fold change is 0.048 (inactive).

FDX2 (UniProt Q6P4F2): the log2 fold change was -0.051 (inactive).

Turning to ENO1, A0A2R8YEM5, the log2 fold change was -0.019 (inactive).

(Values after the supplement of paper PMC10849652.)
